Laboratory results reported in the supplement of paper PMC9694430.

Legend:
Test in all cases: thermal shift delta Tm vs DMSO control; higher = stronger stabilization (binding)
Conditions in all cases: 12.5 µM; protein concentration 2 µM
LOC_OS01G01410-cb001 = test system: LOC_OS01G01410-cb001
Procedure, shortened: (§1)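 The melting temperature shift given here is a triplicate mean, measured against protein that received only DMSO. Melting temperatures came from Boltzmann fits of differential scanning fluorimetry data on E. coli-expressed, purified rice kinase domain constructs. Each 19.5 μl well contained 2 μM kinase, 100 mM potassium phosphate pH 7.5, 150 mM NaCl, 10% glycerol, 5 × SYPRO Orange and compound in DMSO. Plates were scanned from 25°C to 95°C at 0.05°C/s.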

LOC_OS01G02750-cb003 = test system: LOC_OS01G02750-cb003
Procedure, shortened: as §1

LOC_OS01G10900-cb004 = test system: LOC_OS01G10900-cb004
Procedure, shortened: as §1

LOC_OS01G13800-cb001 = test system: LOC_OS01G13800-cb001
Procedure, shortened: as §1

LOC_OS01G14860-cb001 = test system: LOC_OS01G14860-cb001
Procedure, shortened: as §1

LOC_OS01G21960-cb002 = test system: LOC_OS01G21960-cb002
Procedure, shortened: as §1

LOC_OS01G39600-cb002 = test system: LOC_OS01G39600-cb002
Procedure, shortened: as §1

LOC_OS01G48390-cb002 = test system: LOC_OS01G48390-cb002
Procedure, shortened: as §1

LOC_OS01G51400-cb002 = test system: LOC_OS01G51400-cb002
Procedure, shortened: as §1

LOC_OS01G52050-cb004 = test system: T1, LOC_OS01G52050-cb004
T1 sequence (whole entry): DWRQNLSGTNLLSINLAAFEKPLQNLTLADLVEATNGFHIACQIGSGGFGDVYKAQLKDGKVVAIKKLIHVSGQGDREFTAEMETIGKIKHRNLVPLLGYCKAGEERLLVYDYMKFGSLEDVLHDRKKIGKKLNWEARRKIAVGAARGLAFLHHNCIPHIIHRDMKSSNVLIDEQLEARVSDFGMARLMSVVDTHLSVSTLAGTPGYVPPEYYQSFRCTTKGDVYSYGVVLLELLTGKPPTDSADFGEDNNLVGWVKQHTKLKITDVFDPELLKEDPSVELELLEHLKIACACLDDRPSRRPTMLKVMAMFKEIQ
Procedure, shortened: as §1

SMILES	thermal shift delta Tm (LOC_OS01G01410-cb001)	thermal shift delta Tm (LOC_OS01G02750-cb003)	thermal shift delta Tm (LOC_OS01G10900-cb004)	thermal shift delta Tm (LOC_OS01G13800-cb001)	thermal shift delta Tm (LOC_OS01G14860-cb001)	thermal shift delta Tm (LOC_OS01G21960-cb002)	thermal shift delta Tm (LOC_OS01G39600-cb002)	thermal shift delta Tm (LOC_OS01G48390-cb002)	thermal shift delta Tm (LOC_OS01G51400-cb002)	thermal shift delta Tm (LOC_OS01G52050-cb004)
N#CC[C@H](C1CCCC1)n1cc(-c2ncnc3[nH]ccc23)cn1	0.74 °C	1.15 °C	0.65 °C	-0.01 °C	1.62 °C	1.47 °C	0.6 °C	0.4 °C	-0.02 °C	0.98 °C
CN1CCN(Cc2ccc(-c3cnc4[nH]cc(-c5ccc6[nH]ccc6c5)c4c3)cc2)CC1	3.79 °C	5.34 °C	4.45 °C	-0.19 °C	4.87 °C	4.44 °C	9 °C	3.1 °C	0.11 °C	9.93 °C
N#CC(=C(/N)Sc1ccccc1N)/C(C#N)=C(\N)Sc1ccccc1N	1.35 °C	1.84 °C	-0.2 °C	0.46 °C	0.53 °C	0.18 °C	1.48 °C	0.24 °C	0.39 °C	2.41 °C
CCS(=O)(=O)Nc1ccc2c(c1)/C(=C(/Nc1ccc(CN3CCCCC3)cc1)c1ccccc1)C(=O)N2 [Hesperadin]	1.67 °C	4.74 °C	0.26 °C	-0.97 °C	4.63 °C	3.67 °C	7.78 °C	0.03 °C	0.3 °C	6.95 °C
O=C1CCc2c(Oc3ccc4c(c3)[C@@H]3[C@H](O4)[C@H]3c3nc4cc(C(F)(F)F)ccc4[nH]3)ccnc2N1 [Lifirafenib (BGB-283)]	1.01 °C	3.41 °C	2.3 °C	1.54 °C	5.38 °C	1.8 °C	0.61 °C	1.85 °C	0.55 °C	2.71 °C
O=c1cc(-c2cccc3c2Sc2ccccc2S3)oc(N2CCOCC2)c1	0.6 °C	-5.37 °C	1.94 °C	0.13 °C	2.44 °C	0.44 °C	0.29 °C	2.17 °C	-0.12 °C	-0.44 °C
Nc1ncnc2c1c(-c1cnc3[nH]ccc3c1)nn2C1CCCC1	1.35 °C	1.16 °C	2.01 °C	0.12 °C	1.82 °C	1.28 °C	0.43 °C	2.52 °C	0.19 °C	1.48 °C
CN1CCN(c2ccc3nc(-c4c(N)c5c(F)cccc5[nH]c4=O)[nH]c3c2)CC1 [Dovitinib (TKI-258, CHIR-258)]	6.03 °C	2.05 °C	2.59 °C	-0.2 °C	0.79 °C	2.56 °C	2.01 °C	1.63 °C	0.56 °C	3.72 °C
CC(C)(CO)n1cc(C(=O)c2cncc(NC(=O)Cc3ccc(Cl)cn3)c2)c2cnc(N)nc21	0.23 °C	0.58 °C	0.35 °C	0.55 °C	0.5 °C	0.13 °C	0.32 °C	0.37 °C	-0.05 °C	2.82 °C
c1nc2c(NC3CCCCC3)nc(Nc3ccc(N4CCOCC4)cc3)nc2[nH]1 [Reversine]	5.03 °C	0.7 °C	0.47 °C	0.43 °C	2.02 °C	2.54 °C	5.31 °C	-0.29 °C	1.66 °C	5.54 °C
COc1cc2ncnc(Sc3nnc(C)s3)c2cc1OC	1.2 °C	0.37 °C	0.57 °C	-0.34 °C	0.11 °C	0.06 °C	-0.24 °C	2.02 °C	0.02 °C	0.91 °C
C=CCc1ccc(O)c(-c2ccc(O)c(CC=C)c2)c1 [Honokiol]	0.83 °C	1.12 °C	0.85 °C	0.22 °C	0.9 °C	1.38 °C	1.21 °C	0.93 °C	0.36 °C	1.76 °C
CC#CC(=O)Nc1ccc2ncnc(Nc3cccc(Br)c3)c2c1	2.55 °C	1.15 °C	2.56 °C	0.12 °C	1.15 °C	0.48 °C	-0.38 °C	2.25 °C	0.38 °C	1.8 °C
Cc1cnc(Nc2ccc(OCCN3CCCC3)cc2)nc1Nc1cccc(S(=O)(=O)NC(C)(C)C)c1	1.71 °C	0.69 °C	0.57 °C	-0.28 °C	1.28 °C	2.52 °C	5.09 °C	0.66 °C	0.43 °C	2.51 °C
CCN(CC)CCCC(C)Nc1nc(C)cc(Nc2ccc3nc(C)cc(N)c3c2)n1 (stereo not given)	1.12 °C	1.02 °C	-0.35 °C	-0.26 °C	0.18 °C	0.15 °C	0.28 °C	1.07 °C	0.05 °C	0.12 °C
COc1cc(C(=O)N2CCC(N3CCN(C)CC3)CC2)ccc1Nc1ncc2c(n1)N(C)c1ccccc1C(=O)N2C	0.19 °C	0.47 °C	2.12 °C	0.41 °C	-0.08 °C	-0.12 °C	-0.15 °C	0.42 °C	-0.06 °C	-0.4 °C
O=C(NC[C@H](O)CO)c1ccncc1Nc1ccc(I)cc1F	0.13 °C	0.07 °C	1.79 °C	0.34 °C	0.16 °C	0.66 °C	-0.15 °C	0.13 °C	-0.03 °C	0.02 °C
COc1cc(N2CCC(N)CC2)ccc1Nc1ncc(Cl)c(-c2c[nH]c3ccccc23)n1	0.82 °C	0.87 °C	2.95 °C	-0.64 °C	1.41 °C	3.79 °C	-2.78 °C	0.17 °C	1.21 °C	5.27 °C
COc1cc2ccc(=O)oc2cc1O [Scopoletin]	-0.07 °C	0.35 °C	0.25 °C	-0.08 °C	0.39 °C	0.11 °C	-0.27 °C	-0.08 °C	0.18 °C	0.81 °C
CN(C)C[C@@H]1CCn2cc(c3ccccc32)C2=C(C(=O)NC2=O)c2cn(c3ccccc23)CCO1	1.3 °C	0.71 °C	0.95 °C	1.16 °C	2.41 °C	2.83 °C	2.85 °C	0.62 °C	-0.02 °C	-0.62 °C
